Experimental findings from PubChem BioAssay (Tox21) are described below.

“And” between values parts separate entries of the source, which are not always exact repeats. Equal entries are not always repeated. Inconclusive results are not listed. Unmarked numbers belong to inactive results. The source made the active and inactive calls. Calls follow the shape of the dose curve; as a rule, active = well fitted cell-killing curve with a large enough effect in the repeat runs; inconclusive = weak or mixed curves, or effect the other way; inactive = no such curve, though single readings can be large or run the other way.
% is scaled to controls: 0 for no effect and ±100 for the full control effect; potency is read from the fitted curve at half-maximal effect.

A short description of this experiment: qHTS assay to identify small molecule antagonists of the thyroid receptor (TR) signaling pathway - cell viability counter screen (AID 743064). Also: nearly all actives have a fitted effect of over 50% in size. The note with it: GH3.TRE-Luc viability, CellTiter-Fluor, 24 h; series mostly up to 70.3 µM; activity change, negative = cytotoxic: at the top concentration. From the text:
National Center for Advancing Translational Sciences [NCATS]
NIH Chemical Genomics Center [NCGC]
U.S. Environmental Protection Agency [EPA]
National Institutes of Environmental Health Sciences [NIEHS]
National Toxicology Program [NTP]
U.S. Food and Drug Administration [FDA]
Thyroid receptor (TR), a nuclear hormone receptor, plays an important role in development, proliferation, differentiation, metabolism, brain function, and cardiovascular system. […] To profile the Tox21 10K compound library in TR signaling, a cell-based GH3-TRE-Luc assay (GH3.TRE-Luc cell line, developed by the laboratory of Dr. Albertinka J. Murk, Wageningen University) was used to measure the inhibition of TR. GH3 (rat pituitary tumor) cells stably expressing a TR activity sensor consisting of two TR response elements and a luciferase reporter gene. The cytotoxicity of the Tox21 compound library against the GH3.TRE-Luc cell line was tested in parallel by measuring the cell viability using CellTiter-Fluor assay (Promega, Madison, WI) in the same wells.
Tox21 Assay Protocol Summary:
GH3.TRE-Luc cells were dispensed at 1500 cells/4 uL/well into 1536-well white solid bottom plates using a Multidrop Combi dispenser (Thermo Fisher Scientific Inc., Waltham, MA). After the assay plates were incubated at 37 C for 4 hours, 23 nL of library compound or DMSO controls was transferred to the assay plates by a pintool station (Kalypsys, San Diego, CA), followed by addition of 1 ul of T3 (1 nM, final concentration in the wells) to stimulate TR transactivation. The assay plates were incubated at 37 C for 23.5 h, and then 1 uL of CellTiter-Fluor reagent (Promega, Madision, WI) of measuring cytotoxicity was added to each well using a Bioraptr Flying Reagent Dispenser (FRD) workstation (Beckman Coulter, Indianapolis, IN, USA). The plates were incubated at 37C and 5% CO2 for additional 30 min, and fluorescence intensity was measured by a ViewLux plate reader (PerkinElmer, Shelton, CT).
On the technique in general: In qHTS, concentration-response curves come from the screen itself.
With `N[C@@H](CSSC[C@H](N)C(=O)O)C(=O)O`, the “activity change, negative = cytotoxic” value is 9.08%.
Take `Cc1cccc(Br)c1`: the “activity change, negative = cytotoxic” value was -5.96% [at 95 µM].
For `CCCCOc1ccc(C(=O)CCN2CCCCC2)cc1`, the Potency is 5.07 µM (active).
In the case of `O=S(=O)(O)CCCN1CCOCC1`, the “activity change, negative = cytotoxic” value is 15.8%.
In the case of `COc1ccccc1OCCNCC(O)COc1cccc2[nH]c3ccccc3c12` (stereo not given), the Potency was 29.8 µM (active).
Take `CCN(CC)CCOc1ccc(C(O)(Cc2ccc(Cl)cc2)c2ccc(C)cc2)cc1` (stereo not given): the Potency was 7.5 µM (active).
For the molecule `ClC/C=C\CCl`, the “activity change, negative = cytotoxic” value was 15% [at 95 µM].
With `O=C1NCN(c2ccccc2)C12CCN(CCCC(c1ccc(F)cc1)c1ccc(F)cc1)CC2`, the Potency is 3.35 µM (active).
Regarding `c1ccc(Sc2ccccc2)cc1`, the “activity change, negative = cytotoxic” value is 3.73%.
Take `CCCCCCCC/C=C\CCCCCCCC(=O)NCc1ccc(O)c(OC)c1`: the Potency was 6.68 µM (active).
As for `CC(C(O)c1ccccc1)N(C)CCOC(c1ccccc1)c1ccccc1` (stereo not given), the Potency is 11.9 µM (active).
Turning to `CCCCCCCOC(=O)c1ccc(O)cc1`, the Potency was 61.1 µM (active).
As to `CN(C)CCCN1c2ccccc2CCc2ccccc21`, the Potency is 5.96 µM (active).
As for `CC(CN(C)C)CN1c2ccccc2CCc2ccccc21` (stereo not given), the Potency was 4.52 µM (active).
On the same count and under the same terms, the value for `CC(=O)OC(OC(C)=O)c1ccc([N+](=O)[O-])o1` was 13.9 µM (active).
Consider `O=C(O)Cc1ccc(OCCNC[C@H](O)c2ccccc2)cc1`, for which the “activity change, negative = cytotoxic” value was -26.4%.
Turning to `CCCCCCOc1cc(C)c(O)c(C)c1C`, the Potency was 49.2 µM (active).
As for `NCCCC(O)(P(=O)(O)O)P(=O)(O)O`, the “activity change, negative = cytotoxic” value is 16.6%.
On to `CCN1CCN(c2cc(-c3ccc(F)cc3)c3c(n2)CCCCCC3)CC1`, for which the Potency was 13.3 µM (active).
Regarding `C=CC(=O)OCCOCC(CC)(COCCOC(=O)C=C)COCCOC(=O)C=C`, the “activity change, negative = cytotoxic” value was 9.3% [at 95 µM].
On to `CC1=C(/C=C/C(C)=C/C=C/C(C)=C/C(=O)Nc2ccc(O)cc2)C(C)(C)CCC1`, for which the Potency is 6.68 µM (active) and 8.85 µM (active).
In the case of `C=CC(C)(CCC=C(C)C)OC(=O)/C=C/c1ccccc1` (stereo not given), the “activity change, negative = cytotoxic” value was -22.2%.
`COc1ccc2sc(C(=O)Nc3nnn[nH]3)c(OC(C)C)c2c1`: the Potency was 7.66 µM (active).
For `N#CSCSc1nc2ccccc2s1`, the Potency is 1.54 µM (active).
For the molecule `CC(C)(c1cc(Br)c(OCCO)c(Br)c1)c1cc(Br)c(OCCO)c(Br)c1`, the Potency was 47.5 µM (active).
On to `O=C(O)CCn1c2c(c3ccccc31)C[C@H](NS(=O)(=O)c1ccc(F)cc1)CC2`, for which the “activity change, negative = cytotoxic” value is -0.201%.
Turning to `Cc1c(-c2ccc(O)cc2)n(Cc2ccc(OCCN3CCCCCC3)cc2)c2ccc(O)cc12`, the Potency was 9.44 µM (active).
On to `CC(C)(c1cc(Br)c(O)c(Br)c1)c1cc(Br)c(O)c(Br)c1`, for which the Potency was 27.2 µM (active).
As for `CCCCCCCC/C=C\CCCCCCCC(=O)N(C)CC(=O)O`, the Potency is 30.6 µM (active).
The same measure, in the same setting: the value for `CCOC(=O)C1=C(C)NC(C)=C(C(=O)OCC)C1c1ccccc1/C=C/C(=O)OC(C)(C)C` was 13.3 µM (active).
The same measure, in the same setting: for `CN1[C@@H]2CC[C@H]1CC(OC(=O)C(CO)c1ccccc1)C2` (stereo not given in full) the value was “inactive”; for `O[C@@H](c1cc(C(F)(F)F)nc2c(C(F)(F)F)cccc12)[C@H]1CCCCN1`, 5.96 µM (active).
In the case of `CCCOc1sc(C(=O)N2CCC(c3cc(CN)ccc3F)CC2)c(C)c1Br`, the Potency is 6.28 µM (active).
On to `CC(NCCC(c1ccccc1)c1ccccc1)c1ccccc1` (stereo not given), for which the Potency was 9.44 µM (active).
In the case of `CCCCCCCCCCCCCC[n+]1ccccc1`, the Potency was 6.86 µM (active).
For the molecule `CC1CCCNC1` (stereo not given), the “activity change, negative = cytotoxic” value is 3.87%.
`CC1=C(/C=C/C(C)=C/C=C/C(C)=C\C=O)C(C)(C)CCC1`: the Potency is 25.8 µM (active).
In the case of `CCOC(=O)COc1ccc(C)cc1`, the “activity change, negative = cytotoxic” value is -15%.
Take `Cc1oc(-c2ccccc2)nc1CCOc1ccc(C[C@H](Nc2ccccc2C(=O)c2ccccc2)C(=O)O)cc1`: the Potency is 27.3 µM (active).
For the molecule `CC(C)=C1CC[C@@H](C)CC1=O`, the “activity change, negative = cytotoxic” value was 0.76%.
